{"source": "PubChem BioAssay (NCATS)", "note": "Inconclusive results are not listed. Where a call stands in place of a potency, no number is given. Calls of active or inactive are those of the source. The call rests on the fitted dose curve; in most records, active means well fitted inhibition curve with a large enough effect; inconclusive means small, poorly fitted or top-dose-only effect; inactive means flat fitted curve, though single readings scatter."}
{"molecular_target": "Phospholipid hydroperoxide glutathione peroxidase GPX4 (Homo sapiens) (UniProt P36969)", "sequence (P36969 whole entry, looked up)": "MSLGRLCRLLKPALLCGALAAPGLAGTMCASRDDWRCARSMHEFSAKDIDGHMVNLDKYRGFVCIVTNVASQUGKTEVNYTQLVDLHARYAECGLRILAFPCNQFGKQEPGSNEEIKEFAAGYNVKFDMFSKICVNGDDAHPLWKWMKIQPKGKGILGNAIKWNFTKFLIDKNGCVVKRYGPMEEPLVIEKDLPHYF", "assay": "Primary qHTS Assay for Inhibitors of Recombinant Selenoprotein Glutathione Peroxidase 4 (GPX4) (AID 1845192); further: nearly all actives have a fitted effect of over 65% in size", "conditions": "recombinant GPX4, GR-coupled NADPH fluorescence, 15 min; series mostly up to 50 µM", "how_it_was_run": "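NADPH consumption, followed by fluorescence at 340/450 nm between 0 and 15 min, reports GPX4 activity via coupled glutathione reductase (100 nM). Enzyme 200 nM was pre-exposed to compound 30 min; 0.5 mM cumene hydroperoxide and 1 mM GSH served as substrates.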"}
{"smiles": "CO/N=C(\\C(=O)N[C@@H]1C(=O)N2C(C(=O)O)=C(COC(C)=O)CS[C@H]12)c1csc(N)n1", "Potency": "inactive"}
{"smiles": "Nc1nc(Cl)nc2c1ncn2[C@@H]1O[C@H](CO)[C@@H](O)[C@H]1O", "Potency": "inactive"}
{"smiles": "NC[C@@H]1O[C@H](C23CC4CC(CC(C4)C2)C3)Cc2c1ccc(O)c2O", "Potency": "inactive"}
{"smiles": "Cn1cc(C2=C(c3ccc(Cl)cc3Cl)C(=O)NC2=O)c2ccccc21", "Potency": "inactive"}
{"smiles": "CN(C)C(N)=NCCC[C@H](N)C(=O)O", "Potency": "inactive"}
{"smiles": "O=C(c1cc(O)c(O)c([N+](=O)[O-])c1)c1ccccc1F", "Potency": "inactive"}
{"smiles": "COc1cccc(C(=O)NCCN2CCN(c3ccc(Cl)cc3)CC2)c1", "Potency": "inactive"}
{"smiles": "CN(C)c1nc(N)c(C(=O)N=C(N)N)nc1Cl", "Potency": "inactive"}
{"smiles": "Brc1cc2c(cc1[C@H]1Nc3ccccc3[C@H]3C=CC[C@H]31)OCO2", "Potency": "inactive"}
{"smiles": "NCC1OC(O[C@H]2[C@H](O)[C@@H](OC3C(O)C(N)CC(N)C3OC3OC(CO)C(O)C(O)C3N)O[C@@H]2CO)C(N)C(O)C1O", "note": "(stereo partly drawn)", "Potency": "inactive"}
{"smiles": "CN1CCc2cccc3c2C1Cc1ccc(O)c(O)c1-3", "note": "(stereo not drawn)", "Potency": "inactive"}
{"smiles": "O=C(CCSCc1ccco1)NNC(=O)N1Cc2ccccc2Oc2ccc(Cl)cc21", "Potency": "inactive"}
{"smiles": "COc1ccc(-c2cc(=O)c3c(O)c(OC)c(OC)cc3o2)cc1O", "Potency": "inactive"}
{"smiles": "CCCC(CCC)C(=O)OC1CC2CCC(C1)[N+]2(C)C", "note": "(stereo not drawn)", "Potency": "inactive"}
{"smiles": "OC[C@H]1O[C@@H](n2cnc3c(NC4CCCC4)ncnc32)[C@H](O)[C@@H]1O", "Potency": "inactive"}
{"smiles": "O=C(O)c1cc(O)c(O)c(O)c1", "Potency": "inactive"}
{"smiles": "CC[C@H]1OC(=O)[C@H](C)C(O[C@H]2C[C@@](C)(OC)[C@@H](O)[C@H](C)O2)[C@H](C)[C@@H](OC2O[C@H](C)C[C@H](N(C)C)[C@H]2O)[C@](C)(O)C[C@@H](C)CN(C)[C@H](C)[C@@H](O)[C@]1(C)O", "note": "(stereo partly drawn)", "Potency": "inactive"}
{"smiles": "COc1ccc(NC(=O)/C=C/c2ccc(Cl)cc2)cc1", "Potency": "inactive"}
{"smiles": "CCCCCCCCCCCCCCCCCC(=O)O", "Potency": "inactive"}
{"smiles": "CN[C@H](CC(C)C)C(=O)N[C@H]1C(=O)N[C@@H](CC(N)=O)C(=O)N[C@H]2C(=O)N[C@H]3C(=O)N[C@H](C(=O)N[C@H](C(=O)O)c4cc(O)cc(O)c4-c4cc3ccc4O)[C@H](O)c3ccc(c(Cl)c3)Oc3cc2cc(c3O[C@@H]2O[C@H](CO)[C@@H](O)[C@H](O)[C@H]2O[C@H]2C[C@](C)(N)[C@H](O)[C@H](C)O2)Oc2ccc(cc2Cl)[C@H]1O", "Potency": "inactive"}
{"smiles": "CCN(CC)c1ncnc2c1ncn2[C@@H]1O[C@H](COP(=O)(O)OP(=O)(O)C(Br)(Br)P(=O)(O)O)[C@@H](O)[C@H]1O", "Potency": "inactive"}
{"smiles": "C[N+]1(C)CCC(OC(=O)C(c2ccccc2)c2ccccc2)CC1", "Potency": "inactive"}
{"smiles": "COCCOc1cc2nc[nH]c(=O)c2cc1OCCOC", "Potency": "inactive"}
